Assay results as given in ChEMBL document CHEMBL1157539, “Thousands of chemical starting points for antimalarial lead identification” (Nature, 2010).

The compounds below were run on HepG2 (assay: GSK_TCMDC: Percent inhibition of human HepG2 cell line. Test compounds present at 10uM.).
Type: functional

| Compound | Inhibition [%] |
| --- | --- |
| O=C(NC1CCC(N2CCC(O)(c3ccc(F)cc3)CC2)CC1)c1cc2ccccc2[nH]1 (stereo not drawn) | 9 |
| O=C(Nc1ccc2c(c1)CCN(C1CCC1)CC2)c1cn(-c2ccccc2)nc1-c1ccccc1.O=C(O)C(F)(F)F | 38 |
| COc1ccc(NCc2cccc(-c3cccc(CNCCc4ccccc4)c3)c2)cc1.O=C(O)C(F)(F)F | 41 |
| CS(=O)(=O)N1CC2(CCN(CCC(NC(=O)NCc3ccc(Cl)c(Cl)c3)c3ccc(Cl)c(Cl)c3)CC2)c2ccccc21 (stereo not drawn) | 19 |
| N#Cc1ccc(-c2ccc(C(=O)NCCCCN3CCC(c4ccc5c(c4OCc4ccncc4)CCCC5)CC3)cc2)cc1 | 41 |
| Cc1c2c(nn1-c1ccccc1)C(c1ccccc1)N(c1ccccc1)C2=O (stereo not drawn) | 42 |
| O=C(/C=C/c1ccc(Cl)c(Cl)c1)NCCCCCN1CCC(NC(=S)Nc2cccc(Cl)c2)CC1 | 24 |
| COc1cccc(NC(=O)c2ccc(NCCCN3CCC(C)CC3)c([N+](=O)[O-])c2)c1 | 9 |
| N#Cc1ccc(Cn2ccc3c4c(N)nc(N)nc4ccc32)cc1 | 64 |
| CS(=O)(=O)CCNCc1nc(-c2ccc3c(=O)[nH]cnc3c2)cs1 | 81 |
| Cc1cc(C(=O)Nc2ccc(OCc3ccccc3)cc2)on1 | 1 |
| COc1ccc(CN2CCC(N3CCc4cc(NC(=O)c5cc(C)on5)ccc43)C2)cc1Cl (stereo not drawn) | 15 |
| CN1CCN(c2cccc(-c3nnc(-c4ccc(OCC(=O)NCc5cccc(C(F)(F)F)c5)c([N+](=O)[O-])c4)o3)c2)CC1 | 25 |
